Data reported in PubChem BioAssay AID1159580 (chemical genetic matrix, 2015).
Among all 5,500 compounds or so, about 2,000 (36%) were called active. Another 18% or so got no clear call; they are omitted. Cut-off read from the data, not from the text of the source: active = normalized growth mostly below about 0.91 (no sharp cut-off); inconclusive = no clear call, values can overlap the other calls; inactive = mostly above about 0.92. Some of the results follow.

Assay: chemical genetic growth profiling, strain panel (AID 1159580);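 note: tested at 20 µM; growth read once vehicle control cultures reached saturation at 30 °C; 1 = growth at the plate median or of vehicle wells; lower values mean less growth of the strain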
Conditions: S. cerevisiae deletion strains, growth OD

Measured: normalized growth

CC(CCC(=O)O)[C@H]1CCC2C3CC[C@@H]4C[C@H](O)CC[C@]4(C)C3CC[C@@]21C (stereo partly drawn)
inactive: locus YJL187C, strain SWE1, hits give low values 0.979 | locus YJR066W, strain TOR1, hits give low values 0.952 | locus YKL009W, strain mrt4, hits give low values 0.935 | locus YKL068W, hits give low values 1.05 | locus YKL085W, strain MDH1 (second series), hits give low values 1.03 | locus YKL085W, strain MDH1, hits give low values 1.03 | locus YKL160W, strain elf1, hits give low values 0.927 | locus YKR026C, strain gcn3, hits give low values 1.02 | locus YKR091W, strain srl3, hits give low values 1.03 | locus YLL001W, strain dnm1, hits give low values 0.933 | locus YLL026W, hits give low values 0.955 | locus YLL041C, strain sdh2, hits give low values 1.02 | locus YLR058C, strain SHM2, hits give low values 0.893 | locus YLR113W, strain HOG1, hits give low values 0.963 | locus YLR221C, strain rsa3, hits give low values 0.938 | locus YLR258W, strain gsy2, hits give low values 0.967 | locus YLR268W, strain sec22, hits give low values 0.886 | locus YLR357W, strain rsc2, hits give low values 1.07 | locus YLR370C, strain arc18, hits give low values 0.991 | locus YLR371W, strain rom2, hits give low values 1.09 | locus YLR384C, strain iki3, hits give low values 1.07 | locus YML016C, strain PPZ1, hits give low values 1.01 | locus YML032C, strain rad52, hits give low values 0.914 | locus YML120C, strain ndi1, hits give low values 0.93 | locus YML124C, strain tub3, hits give low values 1.05 | locus YMR078C, strain ctf18, hits give low values 1.06 | locus YMR125W, strain sto1, hits give low values 1.08 | locus YMR129W, hits give low values 1.03 | locus YMR223W, strain ubp8, hits give low values 0.934 | locus YMR231W, strain pep5, hits give low values 0.95 | locus YNL128W, strain TEP1, hits give low values 0.866 | locus YNL183C, strain NPR1, hits give low values 0.935 | locus YNL209W, strain ssb2, hits give low values 0.993 | locus YNL233W, strain BNI4, hits give low values 0.926 | locus YNL248C, strain rpa49, hits give low values 0.938 | locus YNL250W, strain rad50, hits give low values 1.02 | locus YNL271C, strain bni1, hits give low values 1.02 | locus YNL298W, strain CLA4, hits give low values 0.978 | locus YNL322C, strain KRE1 (second series), hits give low values 1.01 | locus YNR049C, strain mso1, hits give low values 0.987 | locus YOL012C, strain htz1 1.89 | locus YOL147C, strain pex11, hits give low values 1.02 | locus YOR061W, strain CKA2, hits give low values 0.964 | locus YOR070C, strain gyp1, hits give low values 0.953 | locus YOR080W, strain dia2, hits give low values 0.973 | locus YOR144C, strain elg1, hits give low values 1.02 | locus YOR231W, strain MKK1, hits give low values 0.97 | locus YOR265W, strain rbl2, hits give low values 0.994 | locus YOR270C, strain vph1, hits give low values 0.807 | locus YOR290C, strain snf2, hits give low values 0.937 | locus YPL106C, strain sse1, hits give low values 1.12 | locus YPL240C, strain hsp82, hits give low values 1.03 | locus YPL241C, strain CIN2, hits give low values 0.997 | locus YPL256C, strain CLN2, hits give low values 1.05 | locus YPR163C, strain tif3, hits give low values 0.968 | locus YPR167C, strain met16, hits give low values 0.991 | strain wtn01, hits give low values 0.961
active: locus YJR043C, strain POL32, hits give low values 0.849 | locus YKL190W, strain CNB1, hits give low values 0.882 | locus YKR001C, strain vps1, hits give low values 0.861 | locus YLR027C, strain aat2, hits give low values 0.921 | locus YLR039C, strain RIC1, hits give low values 0.479 | locus YLR102C, strain apc9, hits give low values 1.08 [resistant] | locus YLR262C, strain YPT6 (second series), hits give low values 0.488 | locus YLR262C, strain YPT6, hits give low values 0.321 | locus YLR320W, strain mms22, hits give low values 0.706 | locus YLR330W, strain CHS5, hits give low values 0.849 | locus YLR342W, strain FKS1 (second series), hits give low values 0.566 | locus YLR342W, strain FKS1, hits give low values 0.688 | locus YLR418C, strain cdc73, hits give low values 0.74 | locus YMR058W, strain fet3, hits give low values 0.871 | locus YMR205C, strain PFK2, hits give low values 0.854 | locus YMR307W, strain GAS1, hits give low values 0.456 | locus YNL067W, strain RPL9B, hits give low values 0.756 | locus YNL071W, strain lat1, hits give low values 0.809 | locus YNL307C, strain MCK1, hits give low values 0.795 | locus YNR052C, strain pop2, hits give low values 0.838 | locus YOR001W, strain rrp6, hits give low values 0.851 | locus YOR069W, strain VPS5, hits give low values 0.876 | locus YOR083W, strain WHI5, hits give low values 0.844 | locus YOR106W, strain vam3, hits give low values 0.77 | locus YOR136W, strain idh2, hits give low values 1.08 [resistant] | locus YOR184W, strain ser1, hits give low values 0.505 | locus YOR316C, strain cot1, hits give low values 1.1 [resistant] | locus YPL051W, strain arl3, hits give low values 0.793 | locus YPL078C, strain atp4, hits give low values 0.892 | locus YPR119W, strain clb2, hits give low values 1.11 [resistant] | locus YPR141C, strain kar3, hits give low values 1.09 [resistant]
